PubChem BioAssay (NCATS)
Values joined by “and” are separate entries in the source; they are usually repeats but may differ in a detail not shown here. Equal entries are not always repeated. Results filed as inconclusive are left out. A call without a number means that no potency is given here. Active and inactive are the calls of the source. Unless noted, calls follow the shape of the full dose curve.

Legend:
[1] = Cell Viability - BJ (AID 421); conditions: BJ fibroblast viability, qHTS;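 also: potency is read from the fitted curve at half-maximal effect; cells exposed to compound for 40 hours at 37 °C before readout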
Procedure, shortened: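 Quantitative HTS: ATP depletion in BJ cells after 40 hr compound exposure in complete culture medium, detected with CellTiter-Glo; AC50 from standard Hill fits.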

[2] = Cell Viability - NIH 3T3 (AID 541; active = well fitted curve in the direction sought with a large enough effect; an effect the other way counts as inactive or inconclusive;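 also: cells exposed to compound for 40 hours; nearly all actives have a fitted effect of over 25% in size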; also: potency is read from the fitted curve at half-maximal effect); conditions: NIH 3T3 cell viability, qHTS; activity change, negative = cytotoxicity: at 92.2 µM (top of the series)
Procedure, shortened: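 Intracellular ATP (CellTiter-Glo luminescence, 20 min at room temperature) measured after 40 hr compound exposure at 37 °C of 1000 NIH 3T3 mouse fibroblasts/well in complete medium; AC50 derived by Hill-equation modelling of qHTS concentration-response curves.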

[3] = Cell Viability - SH-SY5Y (AID 544; active = well fitted curve in the direction sought with a large enough effect; an effect the other way counts as inactive or inconclusive;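 also: cells exposed to compound for 40 hours; nearly all actives have a fitted effect of over 55% in size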); conditions: SH-SY5Y neuroblastoma cell viability; viability change, negative = cytotoxic: at 92.2 µM (top of the series)
Procedure, shortened: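 Cytotoxicity measured via ATP-dependent luciferase luminescence (CellTiter-Glo) following 40 h, 37 °C exposure of 1500 SH-SY5Y cells per well. Concentration-response data were fitted with the standard Hill equation to give AC50.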

[4] = Cellular Toxicity (caspase-3) Jurkat (AID 655; active = well fitted curve in the direction sought with a large enough effect; an effect the other way counts as inactive or inconclusive;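 also: cells exposed to compound for 16 h at 37 °C before reading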); conditions: Jurkat caspase-3 activation, luminescence; caspase-3 activation: at 92.2 µM (top of the series), DMSO = 0%, tamoxifen = 100%
Procedure, shortened: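 Caspase 3/7 activation is scored as increased luminescence in Jurkat cells cultured with compound for 16 hours in complete medium. AC50 values come from Hill fits of qHTS concentration-response data normalized to DMSO and 100 uM tamoxifen controls.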

[5] = molecular target: Estrogen receptor (Homo sapiens) (UniProt P03372); assay: qHTS assay for small molecule agonists of estrogen receptor alpha signaling (AID 588514); conditions: ER-alpha-UAS-bla HEK293, beta-lactamase ratio, 18 h; series mostly up to 76.8 µM; also: nearly all actives have a fitted effect of over 70% in size
Chain of Estrogen receptor (Homo sapiens) (P03372 whole entry, looked up): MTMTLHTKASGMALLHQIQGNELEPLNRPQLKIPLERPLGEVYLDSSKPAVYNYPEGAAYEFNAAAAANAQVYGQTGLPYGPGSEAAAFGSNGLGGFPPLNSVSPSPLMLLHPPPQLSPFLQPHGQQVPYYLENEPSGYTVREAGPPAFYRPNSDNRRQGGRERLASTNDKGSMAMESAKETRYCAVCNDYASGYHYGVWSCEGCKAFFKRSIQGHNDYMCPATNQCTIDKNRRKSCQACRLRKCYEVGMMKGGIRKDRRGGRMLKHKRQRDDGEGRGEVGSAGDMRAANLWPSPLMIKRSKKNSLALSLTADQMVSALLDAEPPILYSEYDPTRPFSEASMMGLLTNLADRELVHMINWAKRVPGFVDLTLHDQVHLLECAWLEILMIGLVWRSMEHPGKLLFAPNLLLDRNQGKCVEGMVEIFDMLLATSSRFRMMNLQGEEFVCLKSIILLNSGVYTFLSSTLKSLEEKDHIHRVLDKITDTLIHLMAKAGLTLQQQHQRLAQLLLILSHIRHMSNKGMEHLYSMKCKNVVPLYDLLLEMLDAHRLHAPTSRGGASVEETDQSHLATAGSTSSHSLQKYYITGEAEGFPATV
Procedure, shortened: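 EC50 and efficacy came from Hill fits of beta-lactamase reporter signal (CCF4 dye, 2 h at room temperature) scaled between DMSO and 20 nM 17-beta-estradiol. Agonist mode: HEK293 ER-alpha-UAS-bla cells in charcoal/dextran-stripped serum medium, 18 h compound exposure at 37 C.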

[6] = molecular target: Glucocorticoid receptor (Homo sapiens) (UniProt P04150); assay: qHTS assay for small molecule agonists of glucocorticoid receptor signaling (AID 588532; active = well fitted curve in the direction sought with a large enough effect in the signal ratio, with a control signal flat; the % refers to the signal ratio); conditions: HeLa MMTV-bla, beta-lactamase ratio, agonist, 18 h; stronger effect = higher value; percent of dexamethasone control, DMSO zero
Chain of Glucocorticoid receptor (Homo sapiens) (P04150 whole entry, looked up): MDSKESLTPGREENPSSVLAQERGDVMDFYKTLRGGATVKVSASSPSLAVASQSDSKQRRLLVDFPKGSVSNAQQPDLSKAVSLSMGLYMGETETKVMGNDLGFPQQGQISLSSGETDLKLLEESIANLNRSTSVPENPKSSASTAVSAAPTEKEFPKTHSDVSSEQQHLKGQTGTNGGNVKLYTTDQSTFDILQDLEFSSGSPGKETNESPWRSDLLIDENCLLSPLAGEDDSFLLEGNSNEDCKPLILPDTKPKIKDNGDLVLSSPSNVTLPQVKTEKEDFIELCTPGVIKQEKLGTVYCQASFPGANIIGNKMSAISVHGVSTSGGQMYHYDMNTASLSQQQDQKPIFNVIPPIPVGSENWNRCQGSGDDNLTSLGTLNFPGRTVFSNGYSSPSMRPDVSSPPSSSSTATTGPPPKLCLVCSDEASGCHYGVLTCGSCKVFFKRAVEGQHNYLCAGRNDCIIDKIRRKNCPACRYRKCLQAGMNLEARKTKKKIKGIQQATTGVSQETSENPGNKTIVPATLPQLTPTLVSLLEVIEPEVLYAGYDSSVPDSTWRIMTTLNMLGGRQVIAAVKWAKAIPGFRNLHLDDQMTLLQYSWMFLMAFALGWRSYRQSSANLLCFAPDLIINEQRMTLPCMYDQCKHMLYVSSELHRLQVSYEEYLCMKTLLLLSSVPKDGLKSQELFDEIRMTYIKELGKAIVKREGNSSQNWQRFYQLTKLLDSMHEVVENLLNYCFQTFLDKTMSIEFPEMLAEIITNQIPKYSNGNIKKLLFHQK
Procedure, shortened: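 Cells were plated and rested 3-5 h at 37 C, compounds were added in titration and incubated 18 h, then CCF4 substrate was loaded for 2 h at RT before reading blue/green fluorescence. EC50 came from Hill-equation fitting.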

[7] = molecular target: Peroxisome proliferator-activated receptor gamma (Homo sapiens) (UniProt P37231); assay: qHTS assay for small molecule antagonists of peroxisome proliferator-activated receptor gamma signaling (AID 588537; active = well fitted inhibition curve with a large enough effect in the signal ratio, with a control signal flat, not every such curve was filed as active; the % refers to the signal ratio; also: potency is read from the fitted curve at half-maximal effect); conditions: HEK293 PPARg-UAS-bla, beta-lactamase ratio, antagonist mode; series mostly up to 76.8 µM
Chain of Peroxisome proliferator-activated receptor gamma (Homo sapiens) (P37231 whole entry, looked up): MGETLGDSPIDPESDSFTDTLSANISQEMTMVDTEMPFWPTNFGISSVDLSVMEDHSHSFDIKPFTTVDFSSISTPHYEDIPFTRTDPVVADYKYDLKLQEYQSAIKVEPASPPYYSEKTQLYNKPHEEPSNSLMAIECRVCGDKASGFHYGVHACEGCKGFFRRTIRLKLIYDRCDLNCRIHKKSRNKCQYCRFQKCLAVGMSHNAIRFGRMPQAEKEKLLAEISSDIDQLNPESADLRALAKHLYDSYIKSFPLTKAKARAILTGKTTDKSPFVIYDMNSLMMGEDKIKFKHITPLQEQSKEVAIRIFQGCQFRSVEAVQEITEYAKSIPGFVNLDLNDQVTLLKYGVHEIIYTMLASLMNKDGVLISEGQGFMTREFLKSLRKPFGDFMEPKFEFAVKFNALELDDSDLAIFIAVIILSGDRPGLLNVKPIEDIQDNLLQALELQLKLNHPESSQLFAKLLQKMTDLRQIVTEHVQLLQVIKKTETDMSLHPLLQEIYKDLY
Procedure, shortened: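 Fluorescence at 460 and 530 nm (405 nm excitation) reported beta-lactamase cleavage of CCF4 after 2 h room-temperature loading. HEK293 reporter cells in 1% charcoal/dextran-treated FBS had received compound and rosiglitazone for 16 h.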

[8] = qHTS assay for small molecule disruptors of the mitochondrial membrane potential - 1 hr assay (AID 651754); conditions: series mostly up to 92.2 µM; also: nearly all actives have a fitted effect of over 35% in size; also: potency is read from the fitted curve at half-maximal effect
Procedure, shortened: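 Mitochondrial potential in living HepG2 cells after 1 hr compound treatment at 37C was read with Mito-MPS dye added for a further 30 min. Red aggregate and green monomer fluorescence were measured; loss of potential leaves dye as cytoplasmic monomers.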

[9] = molecular target: Bile acid receptor (Homo sapiens) (UniProt Q96RI1); assay: qHTS assay for small molecule agonists of farnesoid X receptor signaling (AID 588527); conditions: HEK293T FXR-UAS-bla, beta-lactamase ratio, 16 h; stronger effect = higher value
Chain of Bile acid receptor (Homo sapiens) (Q96RI1 whole entry, looked up): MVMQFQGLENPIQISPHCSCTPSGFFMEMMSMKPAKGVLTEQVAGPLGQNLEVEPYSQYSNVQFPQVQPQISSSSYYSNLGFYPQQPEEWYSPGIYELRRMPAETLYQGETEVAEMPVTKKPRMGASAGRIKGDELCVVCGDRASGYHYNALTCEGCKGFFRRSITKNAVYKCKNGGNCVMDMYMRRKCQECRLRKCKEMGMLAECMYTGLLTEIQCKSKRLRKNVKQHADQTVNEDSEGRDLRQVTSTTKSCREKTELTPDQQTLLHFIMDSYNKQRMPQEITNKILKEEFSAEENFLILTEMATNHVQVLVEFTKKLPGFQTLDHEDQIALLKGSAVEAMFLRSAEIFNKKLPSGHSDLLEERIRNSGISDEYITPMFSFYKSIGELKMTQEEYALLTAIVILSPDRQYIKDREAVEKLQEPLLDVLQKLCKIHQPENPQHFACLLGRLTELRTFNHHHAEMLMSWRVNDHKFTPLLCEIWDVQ
Procedure, shortened: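 Quantitative HTS used FXR-UAS-bla HEK293T cells with 16 h compound incubation at 37 C. EC50 values came from concentration-response curves normalized to chenodeoxycholic acid.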

[10] = molecular target: Peroxisome proliferator-activated receptor delta (Homo sapiens) (UniProt Q03181); assay: qHTS assay for small molecule agonists of peroxisome proliferator-activated receptor delta signaling (AID 588534); conditions: HEK293T PPARdelta-UAS-bla, beta-lactamase ratio, 18 h; series mostly up to 76.7 µM
Chain of Peroxisome proliferator-activated receptor delta (Homo sapiens) (Q03181 whole entry, looked up): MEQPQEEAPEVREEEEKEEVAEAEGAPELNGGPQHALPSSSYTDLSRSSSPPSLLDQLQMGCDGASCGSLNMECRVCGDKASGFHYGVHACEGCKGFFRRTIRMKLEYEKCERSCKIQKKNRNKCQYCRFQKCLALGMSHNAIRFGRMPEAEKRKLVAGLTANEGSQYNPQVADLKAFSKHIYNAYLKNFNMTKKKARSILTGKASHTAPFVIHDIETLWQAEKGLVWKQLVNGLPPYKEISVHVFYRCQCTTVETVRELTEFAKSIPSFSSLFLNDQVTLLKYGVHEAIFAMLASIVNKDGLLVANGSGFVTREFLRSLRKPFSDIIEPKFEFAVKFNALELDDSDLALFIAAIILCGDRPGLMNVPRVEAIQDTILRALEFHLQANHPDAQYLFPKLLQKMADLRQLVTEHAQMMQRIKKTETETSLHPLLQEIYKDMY
Procedure, shortened: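 Agonist-mode beta-lactamase reporter readout (CCF4 dye, 2 h at RT) after 18 h at 37 °C exposure to a titration; Hill-equation fitting gave EC50 and maximal response.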

[11] = qHTS assay for small molecule antagonists of peroxisome proliferator-activated receptor delta signaling (AID 588535); conditions: HEK293T PPARd-UAS-bla, beta-lactamase FRET ratio, 18 h; 460 nm channel;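 also: cells co-treated with a PPAR-delta agonist as stimulator during compound exposure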
Procedure, shortened: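 Fluorescence from CCF4-loaded GeneBLAzer PPAR-delta-UAS-bla HEK293T cells (2 hrs RT loading) quantified reporter inhibition after an 18 hr, 37 C compound exposure across a titration.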

[12] = qHTS assay for small molecule agonists of the antioxidant response element (ARE) signaling pathway (AID 651741; active = well fitted activation curve with a large enough effect in the signal ratio; the % refers to the signal ratio; also: potency is read from the fitted curve at half-maximal effect); conditions: HepG2 ARE-bla reporter, beta-lactamase FRET ratio, 16 h; series mostly up to 96 µM
Procedure, shortened: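 Stably integrated ARE-beta-lactamase reporter HepG2 cells; 16 h compound incubation, 37 C; LiveBLAzer FRET substrate 2 h at room temperature; fluorescence intensity.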

[13] = Cell Viability - SK-N-SH (AID 435); conditions: SK-N-SH neuroblastoma cell viability qHTS; also: potency is read from the fitted curve at half-maximal effect
Procedure, shortened: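 Cells seeded at 1500 per well and incubated 5 hr at 37 °C. Compound added, then 40 hr at 37 °C. CellTiter-Glo added, 20 min at room temperature, luminescence read.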

[14] = Cell Viability - N2a (AID 540; active = well fitted curve in the direction sought with a large enough effect; an effect the other way counts as inactive or inconclusive; also: nearly all actives have a fitted effect of over 45% in size); conditions: N2a mouse neuroblastoma cell viability; activity change, negative = cytotoxicity: at 92.2 µM (top of the series)
Procedure, shortened: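 CellTiter-Glo ATP luminescence, read 20 min after reagent at room temperature, reported viability following 40 h compound treatment at 37 °C. N2a mouse neuroblastoma cells seeded 1500/well; Hill equation gave AC50.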

[15] = Cell Viability - H-4-II-E (AID 543; active = well fitted curve in the direction sought with a large enough effect; an effect the other way counts as inactive or inconclusive;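 also: cells exposed to compound for 40 hours; nearly all actives have a fitted effect of over 35% in size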); conditions: H-4-II-E rat hepatoma viability; series mostly up to 92.2 µM
Procedure, shortened: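 CellTiter-Glo luminescence (intracellular ATP) measured after 40 h compound exposure at 37 °C in H-4-II-E rat hepatoma cells seeded at 1500/well. Values are AC50s fitted with the standard Hill equation.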

[16] = molecular target: Bile acid receptor (Homo sapiens) (UniProt Q96RI1); assay: qHTS assay for small molecule antagonists of farnesoid X receptor signaling (AID 588526); conditions: HEK293T FXR-UAS-bla, beta-lactamase ratio, antagonist mode; series mostly up to 76.7 µM
Procedure, shortened: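 Antagonist mode: titrated compounds tested against chenodeoxycholic acid stimulation (normalized to 50 uM CDCA and DMSO) in GeneBLAzer HEK293T cells for 16 h. Beta-lactamase read by CCF4 fluorescence; IC50 from Hill fits.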

[17] = molecular target: Vitamin D3 receptor (Homo sapiens) (UniProt P11473); assay: qHTS assay for small molecule antagonists of vitamin D receptor signaling (AID 588541); conditions: HEK293T VDR-UAS-bla, beta-lactamase ratio, antagonist mode; series mostly up to 76.7 µM;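 also: receptor activated by calcitriol during compound treatment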
Chain of Vitamin D3 receptor (Homo sapiens) (P11473 whole entry, looked up): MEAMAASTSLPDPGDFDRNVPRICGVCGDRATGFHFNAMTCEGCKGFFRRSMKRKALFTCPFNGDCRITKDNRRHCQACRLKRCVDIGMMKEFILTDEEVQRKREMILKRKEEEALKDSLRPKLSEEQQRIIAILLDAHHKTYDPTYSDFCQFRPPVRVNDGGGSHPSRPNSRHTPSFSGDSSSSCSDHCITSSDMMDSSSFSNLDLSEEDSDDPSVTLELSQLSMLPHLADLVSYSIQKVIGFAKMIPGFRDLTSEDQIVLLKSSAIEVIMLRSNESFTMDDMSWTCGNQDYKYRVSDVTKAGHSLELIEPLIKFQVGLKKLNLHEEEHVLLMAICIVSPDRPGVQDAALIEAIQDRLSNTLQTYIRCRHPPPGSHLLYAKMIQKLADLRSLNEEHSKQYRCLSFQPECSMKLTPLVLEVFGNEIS
Procedure, shortened: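 VDR-UAS-bla HEK293T cells in 2% charcoal-stripped FBS were stimulated with 1-alpha,25-dihydroxyvitamin D3 (3 nM final) plus compound for 16 h at 37 C. The beta-lactamase CCF4 readout was normalized to 50 nM agonist and DMSO, and Hill fits gave IC50.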

[18] = molecular target: Retinoic acid receptor RXR-alpha (Homo sapiens) (UniProt P19793); assay: qHTS assay for small molecule agonists of retinoid X receptor alpha signaling (AID 588544); conditions: HEK293T RXRa-UAS-bla, beta-lactamase reporter, 18 h; series mostly up to 76.7 µM
Chain of Retinoic acid receptor RXR-alpha (Homo sapiens) (P19793 whole entry, looked up): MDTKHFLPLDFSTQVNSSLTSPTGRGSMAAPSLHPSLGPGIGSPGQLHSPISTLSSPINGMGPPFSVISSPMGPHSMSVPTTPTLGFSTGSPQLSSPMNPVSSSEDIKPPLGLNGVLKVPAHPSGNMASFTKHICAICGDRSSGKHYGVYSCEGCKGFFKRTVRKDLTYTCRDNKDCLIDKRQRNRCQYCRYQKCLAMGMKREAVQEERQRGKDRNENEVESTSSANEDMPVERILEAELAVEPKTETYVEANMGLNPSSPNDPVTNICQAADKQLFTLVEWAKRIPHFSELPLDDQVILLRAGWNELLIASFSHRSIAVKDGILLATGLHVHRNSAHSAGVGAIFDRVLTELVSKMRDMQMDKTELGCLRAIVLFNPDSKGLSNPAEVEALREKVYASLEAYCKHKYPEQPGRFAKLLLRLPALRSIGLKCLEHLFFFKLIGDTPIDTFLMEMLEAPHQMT

[19] = molecular target: Estrogen receptor (Homo sapiens) (UniProt P03372); assay: qHTS assay for small molecule antagonists of estrogen receptor alpha signaling (AID 588513; active = well fitted curve in the direction sought with a large enough effect in the signal ratio, with a control signal flat, not every such curve was filed as active; the % refers to the signal ratio); conditions: ER-alpha-UAS-bla HEK293, beta-lactamase ratio, antagonist mode; series mostly up to 76.9 µM
Procedure, shortened: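 Cells were plated at 5000/well and incubated 4 h at 37 C. Compounds were added as 1:2 dilution series, duplicates. 17-beta-estradiol (0.5nM final) was added for 18 h before CCF4 detection.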

[20] = molecular target: Glucocorticoid receptor (Homo sapiens) (UniProt P04150); assay: qHTS assay for small molecule antagonists of glucocorticoid receptor signaling (AID 588533; active = well fitted inhibition curve with a large enough effect in the signal ratio, with a control signal flat, not every such curve was filed as active; the % refers to the signal ratio); conditions: HeLa MMTV-bla, GRE beta-lactamase ratio, antagonist mode, 18 h; series mostly up to 76.8 µM
Procedure, shortened: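 Antagonist-mode qHTS: compound titrations added to GRE-bla HeLa cells, then dexamethasone 2 nM final; 18 h, 37 C. CCF4 FRET fluorescence normalized to dexamethasone and DMSO; IC50 from Hill fit.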

| SMILES | Potency [1] | Potency [2] | Potency [3] | caspase-3 activation [4] | Potency [5] | activation [6] | Potency [7] | Potency [8] | activation [9] | outcome [10] | max response [11] | Potency [12] | Potency [13] | Potency [14] | Potency [15] | outcome [16] | outcome [17] | outcome [18] | Potency [19] | outcome [20] |
| --- | --- | --- | --- | --- | --- | --- | --- | --- | --- | --- | --- | --- | --- | --- | --- | --- | --- | --- | --- | --- |
| Nc1ccc(Cc2ccc(N)c(Cl)c2)cc1Cl | > 92 µM (inactive) | inactive | inactive | 25.3% (inactive) | inactive | -1.55% (inactive) | 39.8 µM (active) | inactive | – | – | – | – | – | – | – | – | – | – | – | – |
| Oc1c(Cl)c(Cl)cc(Cl)c1Cl | > 92 µM (inactive) | – | – | 83.2% (active) | – | – | – | 42.2 µM (active) | 3.3% (inactive) | inactive | -31% | 66.8 µM (active) | – | – | – | – | – | – | – | – |
| ClCCCCl | > 92 µM (inactive) | inactive | inactive | 2.19% (inactive) | – | -8% (inactive) | – | inactive | 1.98% (inactive) | inactive | 23.7% | inactive | > 92 µM (inactive) | inactive | inactive | inactive | inactive | inactive | – | – |
| O=[N+]([O-])c1c(Cl)c(Cl)c(Cl)c(Cl)c1Cl | > 92 µM (inactive) | 31.6 µM (active) | inactive | 0.645% (inactive) | inactive | -3.84% (inactive) and -0.795% (inactive) | – | inactive | – | inactive | 0.973% | 37.6 µM (active) and 24.3 µM (active) | – | inactive | inactive | – | – | inactive | inactive | inactive |
| Nc1ccc2ccccc2c1 | > 92 µM (inactive) | – | – | 1.77% (inactive) | inactive | – | – | inactive | – | – | – | – | > 92 µM (inactive) | inactive | – | – | – | – | inactive | – |
| CC(=O)NNc1ccccc1 | > 92 µM (inactive) | – | inactive | – | – | – | – | inactive | -3.51% (inactive) | – | 50% | – | > 92 µM (inactive) | – | inactive | inactive | – | – | – | – |
| CC(Cl)CCl (stereo not drawn) | > 92 µM (inactive) | inactive | inactive | 0.191% (inactive) | inactive | 4.13% (inactive) | – | inactive | – | inactive | – | inactive | – | – | – | – | inactive | inactive | inactive | inactive |
| CCCCC(CC)COC(=O)c1ccc(C(=O)OCC(CC)CCCC)c(C(=O)OCC(CC)CCCC)c1 (stereo not drawn) | > 92 µM (inactive) | inactive | inactive | – | – | -5.8% (inactive) | – | – | – | inactive | – | inactive | > 92 µM (inactive) | inactive | inactive | – | inactive | inactive | – | inactive |
| C=CC#N | > 92 µM (inactive) | – | inactive | -0.0463% (inactive) | inactive | -6.69% (inactive) | inactive | inactive | – | – | – | inactive | – | inactive | inactive | – | inactive | inactive | – | inactive |
| S=C1NCCN1 | > 92 µM (inactive) | – | inactive | 0.9% (inactive) | – | – | inactive | – | – | – | – | – | > 92 µM (inactive) | inactive | inactive | – | inactive | inactive | – | – |
